Where “and” joins values, the source holds several entries; their conditions need not be identical. Equal values may be shown once. Some compounds were tested as several samples or in several runs, with calls that do not always agree. Calls of active or inactive are those of the source. The calls were made as follows: active = hit-call score of the fitted dose curve at least 0.9, where 1 is the maximum; inactive = score below 0.9.
Key:
[1] = BSK_3C_TissueFactor: BioMAP Diversity Plus: 3C Assay for Tissue Factor Biomarker Activity (AID 2282997); conditions: BioMAP 3C HUVEC, tissue factor biomarker readout; actives raise or lower the signal
Outline: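 Primary human umbilical vein endothelial cells in the 3C system were exposed to test chemical for 24 h, then Tissue Factor measured by ELISA. Activity was fitted bidirectionally against DMSO as negative control and baseline.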

[2] = BSK_3C_uPAR: BioMAP Diversity Plus: 3C Assay for Urokinase-type plasminogen activator receptor (uPAR) Biomarker Activity (AID 2282998); conditions: BioMAP 3C HUVEC, uPAR biomarker ELISA; actives raise or lower the signal
Outline: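 HUVEC primary cells; 24 h post-dose; uPAR by ELISA; gain or loss of signal fitted bidirectionally vs DMSO baseline.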

[3] = BSK_3C_VCAM1: BioMAP Diversity Plus: 3C Assay for Vascular cell adhesion molecule 1 (VCAM1) Biomarker Activity (AID 2282999); conditions: BioMAP 3C HUVEC, VCAM1 ELISA, cytokine-stimulated; actives raise or lower the signal
Outline: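 Human umbilical vein endothelial cells (3C system), biomarker read by ELISA 24 h after dosing; bidirectional fit against DMSO baseline. Cytotoxicity tracked by SRB total-protein staining in parallel cultures at biomarker time.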

[4] = BSK_4H_Eotaxin3: BioMAP Diversity Plus: 4H Assay for Eotaxin 3 Biomarker Activity (AID 2283000); conditions: primary human endothelial cells (HUVEC); actives raise or lower the signal
Outline: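 HUVEC, 24 h post-dose, ELISA for Eotaxin-3/CCL26. Gain or loss of signal fitted bidirectionally vs DMSO baseline.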

[5] = BSK_3C_Proliferation: Cell Proliferation Assessment in the BioMAP Diversity Plus: 3C Assay (AID 2283006); conditions: primary human endothelial cells (HUVEC);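 also: potency may reflect either rise or fall in cell number versus DMSO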
Outline: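 Read-out is total protein by SRB absorbance at 560 nm, taken as a proxy for relative cell number. Primary human umbilical vein endothelium cultured below confluence was dosed for 48 h, TCA-fixed and SRB-stained; curves were fitted bidirectionally versus DMSO.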

[6] = read-out: E-selectin (Homo sapiens) (UniProt P16581); test: BSK_3C_Eselectin: BioMAP Diversity Plus: 3C Assay for Eselectin Biomarker Activity (AID 2283015); conditions: primary human endothelial cells (HUVEC); actives raise or lower the signal;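 also: cell surface E-selectin protein quantified by ELISA 24 h after dosing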
Outline: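 Primary human umbilical vein endothelial cells (3C system) were dosed with chemical and cell-surface E-selectin measured by ELISA 24 h later. Bidirectional curve fitting used DMSO as negative control and baseline.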

[7] = read-out: Interleukin-1 alpha (IL1a), IL1A (gene 3552); test: BSK_BE3C_IL1a: BioMAP Diversity Plus: BE3C Assay for Interleukin-1 alpha (IL1a) Biomarker Activity (AID 2283016); conditions: primary human bronchial epithelial cells; actives raise or lower the signal
Outline: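 BE3C primary human bronchial epithelium; cpd 24 h; IL-1a by ELISA; bidirectional fit vs DMSO; parallel SRB (0.1% SRB, 10% TCA fix, 560 nm) for cytotoxicity.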

[8] = read-out: Monocyte Chemoattractant Protein-1 (MCP1), CCL2 (gene 6347); test: BSK_3C_MCP1: BioMAP Diversity Plus: 3C Assay for Monocyte Chemoattractant Protein-1 (MCP1) Biomarker Activity (AID 2283017); conditions: primary human endothelial cells (HUVEC); actives raise or lower the signal
Outline: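 Primary human umbilical vein endothelial cells (3C system) were exposed to test chemical for 24 h, after which MCP-1 was quantified by ELISA. Activity was fitted bidirectionally against DMSO as negative control and baseline.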

[9] = read-out: Monocyte Chemoattractant Protein-1 (MCP1), CCL2 (gene 6347); test: BSK_4H_MCP1: BioMAP Diversity Plus: 4H Assay for Monocyte Chemoattractant Protein-1 (MCP1) Biomarker Activity (AID 2283018); conditions: primary human endothelial cells (HUVEC); actives raise or lower the signal
Outline: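 ELISA read-out of MCP-1 from human vascular endothelial primary cells taken at 24 hours after compound exposure. Activity was fitted in both directions relative to DMSO, which served as negative control.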

[10] = read-out: Human Leukocyte Antigen - DR isotype (HLADR), HLA-DRA (gene 3122); test: BSK_3C_HLADR: BioMAP Diversity Plus: 3C Assay for Human Leukocyte Antigen - DR isotype (HLADR) Biomarker Activity (AID 2283019); conditions: primary human endothelial cells (HUVEC); actives raise or lower the signal
Outline: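 Primary human umbilical vein endothelial cells (3C system) were dosed with compound and cell-surface HLA-DR was quantified by ELISA at 24 h. Activity was fitted bidirectionally against DMSO as negative control and baseline.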

[11] = read-out: Interleukin-8 (IL8), CXCL8 (gene 3576); test: BSK_3C_IL8: BioMAP Diversity Plus: 3C Assay for Interleukin-8 (IL8) Biomarker Activity (AID 2283020); conditions: primary human endothelial cells (HUVEC); actives raise or lower the signal
Outline: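 ELISA read-out of IL-8 from human umbilical vein endothelium, measured 24 h after chemical dosing. Activity is expressed relative to DMSO negative control, with both increases and decreases fitted.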

[12] = read-out: Monokine induced gamma interferon (MIG), CXCL9 (gene 4283); test: BSK_3C_MIG: BioMAP Diversity Plus: 3C Assay for Monokine induced gamma interferon (MIG) Biomarker Activity (AID 2283021); conditions: primary human endothelial cells (HUVEC); actives raise or lower the signal
Outline: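 Read-out is ELISA detection of MIG on human umbilical vein endothelial cells, taken 24 h after dosing. Gain or loss of signal was scored relative to DMSO controls using bidirectional curve fitting.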

[13] = BSK_3C_SRB: Viability Assessment in the BioMAP Diversity Plus: 3C Assay (AID 2283023); conditions: primary human endothelial cells (HUVEC);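 also: fitted both ways against DMSO so a hit may be signal rise or drop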
Outline: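 Primary human umbilical vein endothelial cells in the 3C system were read 24 h after compound dosing. Total protein was stained with 0.1% sulforhodamine B after 10% TCA fixation and read at 560 nm, with bidirectional fitting against DMSO as baseline.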

[14] = read-out: Pselectin, SELP (gene 6403); test: BSK_4H_Pselectin: BioMAP Diversity Plus: 4H Assay for Pselectin Biomarker Activity (AID 2283026); conditions: primary human endothelial cells (HUVEC); actives raise or lower the signal
Outline: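 ELISA read-out of P-selectin on human umbilical vein endothelium after 24 h of dosing. Values derive from bidirectional fitting relative to DMSO. Parallel SRB protein staining flagged overt cytotoxicity.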

[15] = BSK_4H_SRB: Viability Assessment in the BioMAP Diversity Plus: 4H Assay (AID 2283027); conditions: primary human endothelial cells (HUVEC);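 also: cells exposed to compound for 24 h before staining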
Outline: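 Human umbilical vein endothelial cells, 24 h after chemical dosing; total protein measured by 0.1% sulforhodamine B staining after 10% TCA fixation, read at 560 nm. Bidirectional fitting against DMSO.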

[16] = BSK_BE3C_SRB: Viability Assessment in the BioMAP Diversity Plus: BE3C Assay (AID 2283028); conditions: primary human bronchial epithelial cells
Outline: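 Human primary bronchial epithelial cells were exposed to test chemicals for 24 h. Total protein in parallel cultures was then measured by staining with 0.1% sulforhodamine B after 10% TCA fixation, with absorbance read at 560 nm. Activity was fitted bidirectionally against DMSO.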

[17] = read-out: Thrombomodulin, THBD (gene 7056); test: BSK_3C_Thrombomodulin: BioMAP Diversity Plus: 3C Assay for Thrombomodulin Biomarker Activity (AID 2283029); conditions: primary human endothelial cells (HUVEC); actives raise or lower the signal
Outline: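 Read-out is ELISA of thrombomodulin on human umbilical vein endothelium 24 h after chemical dosing. Gain or loss of signal is scored relative to DMSO. Overt cytotoxicity is checked in parallel cultures by sulforhodamine B staining.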

[18] = read-out: Urokinase-type plasminogen activator receptor (uPAR), PLAUR (gene 5329); test: BSK_4H_uPAR: BioMAP Diversity Plus: 4H Assay for Urokinase-type plasminogen activator receptor (uPAR) Biomarker Activity (AID 2283030); conditions: primary human endothelial cells (HUVEC); actives raise or lower the signal
Outline: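 Primary human umbilical vein endothelial cells were exposed to chemical for 24 h before cell-surface uPAR was quantified by ELISA. Activity was fitted bidirectionally against the DMSO negative control baseline.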

[19] = read-out: Vascular endothelial growth factor receptor 2 (Homo sapiens) (UniProt P35968); test: BSK_4H_VEGFRII: BioMAP Diversity Plus: 4H Assay for Vascular endothelial growth factor receptor 2 (VEGFR2) Biomarker Activity (AID 2283031); conditions: primary human endothelial cells (HUVEC); actives raise or lower the signal;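 as to AC50: cell-surface VEGFR2 protein level quantified by ELISA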
Outline: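 Primary human umbilical vein endothelial cells in the BioMAP 4H system were dosed with test chemical, and 24 h later VEGFRII was measured by ELISA. Activity was fitted bidirectionally against DMSO as negative control and baseline.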

Measured: AC50

E-selectin (Homo sapiens), sequence (P16581 whole entry, looked up): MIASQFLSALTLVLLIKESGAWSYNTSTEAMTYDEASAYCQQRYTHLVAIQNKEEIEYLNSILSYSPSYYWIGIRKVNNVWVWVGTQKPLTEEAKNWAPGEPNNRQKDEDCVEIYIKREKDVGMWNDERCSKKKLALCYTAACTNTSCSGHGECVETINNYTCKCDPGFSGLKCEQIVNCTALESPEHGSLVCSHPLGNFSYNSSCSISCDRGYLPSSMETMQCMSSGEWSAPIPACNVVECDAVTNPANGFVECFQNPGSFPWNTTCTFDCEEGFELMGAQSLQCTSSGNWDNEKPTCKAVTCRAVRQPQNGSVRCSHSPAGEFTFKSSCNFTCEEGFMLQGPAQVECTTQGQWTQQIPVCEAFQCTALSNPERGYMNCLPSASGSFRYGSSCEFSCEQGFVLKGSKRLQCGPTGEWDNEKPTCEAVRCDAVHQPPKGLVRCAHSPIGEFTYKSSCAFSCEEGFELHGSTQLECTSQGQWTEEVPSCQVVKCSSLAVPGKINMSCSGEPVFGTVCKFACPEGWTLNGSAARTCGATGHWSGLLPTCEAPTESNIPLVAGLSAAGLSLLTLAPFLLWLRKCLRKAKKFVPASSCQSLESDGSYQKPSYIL

[Cd+2].[Cl-].[Cl-]
inactive: [2] | [3] | [6] | [7] | [8] | [9] | [11] | [12] | [13] | [14] | [15] | [16] | [17] | [18] | [19]
active: [1] 1 µM and 863 nM | [4] 35.7 µM and 32.2 µM | [5] 30.1 µM and 30 µM | [10] 17 µM and 10.9 µM | [11] 20 µM | [14] 4.97 µM | [19] 6.83 µM

From PubChem BioAssay (EPA / NIEHS)
